Compound activity deposited in PubChem BioAssay by several laboratories.
ATG4B inh = ATG4B (human) cysteine protease inhibition | AID 504462 | 340,000 compounds, 0.51% hits | ATG4B cleavage of LC3-PLA2, NBD-HPC fluorescence, 1 h | inhibition, % at 8.33 µM | Q9Y4P1; in the data active = inhibition above about 40%
PP5 inh = inhibitors of human protein phosphatase 5 (PP5). P53041. inhibition, % at 6.7 µM. 320,000 compounds, 0.18% hits. purified PP5c, OMFP substrate fluorescence;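 active = inhibition above the campaign's mean inhibition across all tested compounds plus 3 SD, cut at about 9.5% in these data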;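 note: 0% = DMSO only and 100% = 100 µM cantharidin control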
Target sequence (P53041 whole entry, looked up): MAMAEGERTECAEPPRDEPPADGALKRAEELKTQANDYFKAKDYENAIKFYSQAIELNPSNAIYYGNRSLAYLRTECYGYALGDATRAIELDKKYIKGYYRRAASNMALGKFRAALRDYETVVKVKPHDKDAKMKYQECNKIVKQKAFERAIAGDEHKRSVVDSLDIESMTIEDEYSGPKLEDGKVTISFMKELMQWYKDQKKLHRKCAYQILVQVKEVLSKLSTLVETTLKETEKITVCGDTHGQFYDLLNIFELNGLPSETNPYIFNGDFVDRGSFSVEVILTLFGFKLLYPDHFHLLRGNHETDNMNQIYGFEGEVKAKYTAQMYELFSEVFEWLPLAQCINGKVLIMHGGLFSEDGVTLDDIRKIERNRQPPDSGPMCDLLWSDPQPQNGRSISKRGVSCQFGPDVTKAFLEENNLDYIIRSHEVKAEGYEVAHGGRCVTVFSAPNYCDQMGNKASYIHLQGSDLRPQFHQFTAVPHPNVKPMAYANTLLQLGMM
PP1 counter = blocks human PP1-alpha phosphatase, a PP5 counter-screen. P62136. purified PP1alpha, OMFP fluorescence. inhibition, % at 6.7 µM. 320,000 compounds, 0.9% hits. AID 2235;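 active = inhibition above the mean inhibition of all tested compounds plus 3 SD, computed separately for each screening campaign, cut at about 15% in these data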
Cardio protect = protects H9c2 cardiomyocytes from peroxide injury | 360,000 compounds, 0.63% hits | protection from H2O2 cell death, % at 20 µM | H2O2 injury protection, ATPLite, 2 h;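 active = compounds giving at least 50% protection of heart cells from peroxide-induced death in the single-dose screen, raw or plate-pattern-corrected value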;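 note: 0% = DMSO wells with peroxide and 100% = DMSO wells without peroxide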
Active calls of the source: *; i = inactive; . = no result given. In the library only some 1.9% were active in any assay of this set; here they are far more common.

SMILES | ATG4B inh | PP5 inh | PP1 counter | Cardio protect
CCc1nccn1CCC(=O)N1CCCC(N2CCN(c3ccccc3C)CC2)C1 (centres undefined) | 7 | 2 | -8 | -1
O=C(Nc1ccccc1-c1ccccc1)NC1CC2CCCC(C1)N2CCc1ccccc1 (centres undefined) | 7 | 1 | -6 | 2
CC(=O)NC(Cc1ccc(C(C)C)cc1)C(=O)NC1CCN(C(=O)c2cccc(C)c2)CC1 (centres undefined) | -8 | 2 | -2 | 6
Cc1ccc2sc(N(CCCN(C)C)C(=O)c3ccc(S(=O)(=O)N4CCc5ccccc5C4)cc3)nc2c1C | 15 | 1 | 15* | -23
Cc1ccc(S(=O)(=O)N2CCN(C(=O)c3ccc4ccccc4n3)CC2)c(C)c1 | -2 | 1 | 0 | -4
Cc1cc([N+](=O)[O-])ccc1-c1ccc(C2Nc3ccccc3C(=O)N2O)o1 (centres undefined) | -17 | 3 | 12 | 63*
COc1cc(/C=c2\s/c(=C(/C#N)C(=O)N3CCCC3)n(-c3ccccc3)c2=O)ccc1O | 2 | 2 | -7 | 58*
CNc1nc(N)c(C(=O)C23CC4CC(CC(C4)C2)C3)s1 | 17 | 1 | 0 | -2
O=C(/C=C/c1ccccc1)c1cc(Br)ccc(=O)c1O | 14 | 2 | 17* | 44
O=C(Nc1ccccc1)c1nc[nH]c1C(=O)NCCCCCCNC(=O)c1[nH]cnc1C(=O)Nc1ccccc1 | 0 | . | . | 97*
CCc1ccccc1OCC(=O)OCC(=O)Nc1cc(C)on1 | 0 | -1 | 17* | 8
CCN(CC)S(=O)(=O)c1ccc(N2CCOCC2)c(NC(=O)c2cccc3ccccc23)c1 | -9 | 3 | 0 | 3
CCOc1ccc2nc(SCC(=O)N3CCCc4ccccc43)sc2c1 | -2 | 3 | 2 | -7
CCC(C)[C@H]1CNCCN1CCc1cc(C(F)(F)F)cc(C(F)(F)F)c1 (some centres undefined) | 1 | -5 | 6 | -12
Cc1ccc(-c2nc(=O)[nH]c3ccc(Br)cc23)cc1 | -4 | . | . | 4
Cc1cc(=O)[nH]c(N/N=C/c2c(O)n(-c3ccccc3)c(=O)c3ccccc23)n1 | -2 | 1 | 17* | 14
COc1ccc(/C=C2\CN(Cc3ccccc3)C/C(=C\c3ccc(OC)cc3OC)C2=O)c(OC)c1 | -15 | 4 | 16* | 44
CC1CC(C)CN(S(=O)(=O)c2ccc(C(=O)Nc3nnc(-c4cccs4)o3)cc2)C1 (centres undefined) | 2 | 3 | 11 | 50*
O=C(CSc1nnnn1-c1ccc(F)cc1)c1ccc(O)c(O)c1 | -7 | -1 | 0 | 54*
CC1Nc2ncnc(N3CCN(c4ccccc4)CC3)c2N(Cc2ccc(Br)cc2)C1=O (centres undefined) | -8 | 5 | 8 | 62*
CCCCC(O)(c1ccc(F)cc1)C(CN1CCOCC1)c1ccc(Cl)cc1 (centres undefined) | -8 | 3 | 2 | -9
O=C(N/N=C/C=C/c1ccccc1[N+](=O)[O-])c1cc(-c2cccnc2)nc2ccccc12 | 22 | 5 | 1 | 49
CCc1ccc(NC(=O)CSc2nnc(CNC(=O)c3ccc(OC)cc3)o2)cc1 | -12 | -1 | 0 | 0
O=C(O)c1cccc(Nc2nc(-c3cccnc3)nc3ccccc23)c1 | 3 | -1 | 1 | 0
Cc1ccc(C)c(S(=O)(=O)N2CCN(C(=O)CCc3nc4ccccc4c(=O)[nH]3)CC2)c1 | -4 | 2 | -5 | 57*
SMILES | ATG4B inh | PP5 inh | PP1 counter | Cardio protect
CCOc1ccc(CNc2ccc(N3CCCC3)cc2)cc1 | 13 | 1 | 16* | -14
COc1cccc(-c2ccc(NC(=O)C3CCCN(Cc4cnn(C(C)C)c4)C3)cc2)c1 (centres undefined) | -10 | 1 | 1 | -5
O=C1Nc2cnc(Cl)nc2Nc2ccccc21 | . | . | . | 56*
CN1CCC(N(C)C(=O)CCc2nc3ccccc3c(=O)[nH]2)CC1 | 7 | 1 | 0 | 78*
CCOc1ccccc1N1CCN(C(=O)c2ccc3c(c2)OCO3)CC1 | -8 | -1 | 0 | -6
O=C(O)c1ccc(CSc2nc(-c3ccc(Cl)cc3)cc(C(F)(F)F)n2)cc1 | 25 | 4 | 17* | -5
O=C(CCc1nc2ccccc2c(=O)[nH]1)OCCOc1ccc(Cl)cc1 | -5 | 0 | -5 | 66*
CCOc1ccc(C(=O)Nc2nnc(S(=O)(=O)N(C)Cc3ccco3)s2)cc1 | 6 | 0 | 17* | -5
Cc1oc(-c2ccc(F)cc2)cc1-c1nn2c(-c3ccoc3C)nnc2s1 | 27 | 3 | 15* | 49
COc1cccc2cc(-c3nnc(SCC(=O)Nc4ccc(NC(C)=O)cc4)n3C)oc12 | -4 | 2 | 1 | 32
COc1ccc2[nH]c3c(c2c1)CCN1C(=O)C(CC(=O)NCCCn2ccnc2)C[C@H](C(=O)N2CCCCC2)[C@@]31C (some centres undefined) | . | . | . | 20
Cc1ccc(NC(=O)CCc2nc3ccccc3c(=O)[nH]2)cc1S(=O)(=O)N1CCOCC1 | -3 | 0 | 1 | 86*
Cc1nc(NC(=O)c2cc3c(C)nn(-c4ccccc4)c3s2)sc1C(=O)Nc1ccccc1 | 1 | 1 | 0 | 64*
O=C(CCCn1c(SCC(=O)c2ccc(O)c(O)c2)nc2ccccc2c1=O)NCC1CCCO1 (centres undefined) | 6 | 2 | 4 | 53*
COc1ccc(CC(=O)N(Cc2ccccc2)c2ccccc2)cc1S(=O)(=O)N1CCOCC1 | 1 | 2 | -6 | 69*
Cc1cccn2c(=O)c(C(=O)NC3CC(C)CC(C)(C)C3)c(O)nc12 (centres undefined) | 5 | 1 | 1 | -1
CC(NC(=O)COc1ncnc2cc([N+](=O)[O-])ccc12)c1ccccc1 (centres undefined) | -10 | 2 | 0 | 11
O=C(CCc1nc2ccccc2c(=O)[nH]1)Nc1ccc(F)c([N+](=O)[O-])c1 | 2 | 1 | -3 | 50*
COc1ccc(OC)c(CCNC(=O)CCC(=O)N2CCOc3ccc(C)cc32)c1 | 7 | -10 | -6 | 0
O=C(CSc1nc2ccccc2c(=O)[nH]1)c1ccccc1 | -7 | 0 | -4 | 51*
CS(=O)(=O)Nc1cccc(NC(=O)c2cccc3c(-c4cccc(C(N)=O)c4)coc23)c1 | . | . | . | 54*
COCCn1cnc2c(c1=O)c1nc3ccccc3nc1n2/N=C/c1cccc(OC)c1 | -23 | 0 | -7 | 52*
CC(=O)Nc1ccc(S(=O)(=O)NNc2cccc(C)c2)cc1 | 4 | 0 | 1 | -4
COc1ccc2nc(C)cc(SCC(=O)N/N=C/c3ccc(O)cc3O)c2c1 | -16 | -1 | -1 | 52*
COc1ccc(N2CCN(C(=O)c3ccc4c(c3)NC(=O)C(CSCc3cccc(F)c3)N4)CC2)cc1 (centres undefined) | . | 3 | 33* | .
COc1ccc(S(=O)(=O)Nc2cc3[nH]c(=O)oc3cc2C)cc1 | 0 | 2 | 0 | 4
CC(=O)Nc1cc(-c2cccc(NS(C)(=O)=O)c2)cn2c(-c3cccc(C(C)=O)c3)cnc12 | . | . | . | 78*
CCOc1ccccc1-c1c2cc(O)c(=O)cc-2oc2cc(O)c(O)cc12 | i | . | . | 60*
CC1(c2ccc(OC(F)F)cc2)NC(=O)N(CC(=O)Nc2ccc(Cl)cc2F)C1=O (centres undefined) | -12 | 4 | 2 | -3
